Only a selection was taken, and hits are over-represented in it overall.
Pf Dd2 inh: qHTS Primary assay for Inhibitors of Plasmodium falciparum Dd2 growth in vitro; Potency, µM (series often up to 28.9 µM), inactives show at the top dose activity, negative = inhibition, usual class: inhibitors; 120,000 tested, 4.3% active; P. falciparum Dd2 growth, SYBR Green, 72 h; active means well fitted inhibition curve with a large enough effect;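 further: plate controls were DMSO vehicle for no effect and reference drug for full effect; nearly all actives have a fitted effect of over 65% in size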
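Readout: SYBR Green fluorescence, 485 nm excitation, 535 nm emission, after ~16 h lysis at 37C. Before that, Dd2-infected red cells (2.5% hematocrit) grew 72 h with compound, 29 uM top final concentration.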
* hit, by the source's call; i = inactive; [ ] = dose if it differs, or a comment. Potency means the concentration at half of the fitted maximal effect.

SMILES | Pf Dd2 inh
Cc1cc(C(=O)N2CC(F)(F)C[C@H]2c2nc(C3CC3)no2)c(C)o1 | 3.2µM*
Cc1ccc2nc(-c3c[nH]c4ccccc34)c(Nc3ccccc3C)n2c1 | -24%
CC(=O)N[C@@H]1C[C@H](Cc2ccccc2)O[C@H](c2c(C)nn(C(C)(C)C)c2C)C1 | -21%
CN(C)c1ccc(CN2CCc3nc(N4CCN(c5ccccn5)CC4)ncc3C2)cc1 | 13µM*
COCCN1C(=O)c2ccccc2C(C(=O)NC2CCCCCC2)C12CCCC2 (stereo not given) | -13%
Cn1nccc1C(=O)N1CCC2(CC1)OCCN(Cc1ccccc1F)C2=O | -8%[44.1 µM]
Cc1c(F)cccc1NC(=O)N1CCC(Oc2ncccc2C(=O)N2CCOCC2)C1 (stereo not given) | 10%
COc1cccc(C(=O)N2CCC(N3C[C@H](O)C[C@H]3C(=O)N3CCc4ccccc4C3)CC2)c1 | 1.4µM*
CC(=O)NCC(=O)N1CC(F)(F)C[C@H]1c1nc(C2CC2)no1 | 10%
Cc1ccc(C2(O)CCN(c3cc(C(F)(F)F)ccn3)CC2)nc1 | -8%
COc1ccc(-c2noc(C(=O)O)c2[C@@H](C)NC(=O)c2cccnc2)cc1 | -24%[44.1 µM]
COC(=O)c1ccc(Cn2nnc3c(=O)[nH]c(C4CCCN(S(=O)(=O)c5ccccc5Cl)C4)nc32)cc1 (stereo not given) | 7.9µM*
Fc1ccc(C2Cn3nnc(-c4nc(-c5cccc(C(F)(F)F)c5)no4)c3CO2)cc1 (stereo not given) | -17%
COCC1CN(S(=O)(=O)c2cccs2)CC12CCNCC2 (stereo not given) | 30%
COC(=O)c1c(NC(=O)CCCOc2ccccc2C)sc2c1CCC(C)C2 (stereo not given) | 23%
CCOC(=O)C1CCN(C(=O)c2nn(-c3ccc(OC)c(Cl)c3)c(=O)c3c2c2ccccc2n3C)CC1 | 11µM*
CC(=O)N1CC2(CCCN2Cc2cccnc2)Cc2ccccc21 (stereo not given) | -29%
COc1cccc(-c2cc(-c3ccncc3)c3cncn3c2)c1OC | 10µM*
COc1ccc(-c2cc(N3CCCN(C(=O)Cc4ccc(Cl)cc4)CC3)n[nH]2)cc1 | -11%
CC(=O)Nc1ccc(CN2CCC3(CC2)CC(c2cccnc2)=NO3)cc1 | -8%
O=c1oc2c(CN3CCOCC3)c(O)ccc2cc1-c1ccc(Cl)cc1 | 7.1µM*
O=C(NCCc1cnc[nH]1)[C@@H]1C[C@H]2C(=O)NCCCCCCN(S(=O)(=O)c3cccs3)[C@H]2C1 | -16%
Cc1nn(CC(=O)N[C@H](C)c2ccccc2)c(=O)n1-c1ccc2c(c1)OCO2 | -1%
CC(C)CC(=O)NC1CCN(c2cn[nH]c(=O)c2)CC1 | -11%
COc1cc(C(=O)N2CCCN(c3cc(-c4ccc(C)c(C)c4)[nH]n3)CC2)cc(OC)c1OC | -7%
SMILES | Pf Dd2 inh
Cc1ccccc1CN1Cc2nc(N3CCCC3)ccc2OCC1=O | 10µM*
CCN(CC)C(=O)[C@@H](C)C1CC[C@@]2(C)Cc3sc(Nc4c(Cl)cccc4Cl)nc3[C@@H](C)[C@@H]2[C@H]1O (stereo not given in full) | 13µM*
O=C(NC1CCCC1)c1ccc2c(c1)N(Cc1ccccc1Cl)C(=O)c1ccccc1S2 | -9%
CCc1cc(=O)n(CC(=O)Nc2ccccc2OC)c(N2CCOCC2)n1 | 11µM*
CCCN1C(=O)c2[nH]nc(-c3ccc(OC)cc3)c2C1c1ccccn1 (stereo not given) | -19%
COCCn1c(SCC(=O)c2ccc(C)cc2C)nc2cc(C(=O)NC3CCCC3)ccc2c1=O | 17%
Cc1ccccc1OCc1nc2ccccc2n1Cc1ccccc1Cl | 27%
CC(=O)NC1(C)CN(c2cccc(C(F)(F)F)c2)C1 | -4%[44.1 µM]
COc1ccc(C(=O)N2CCC3(CC2)OCC(C(=O)NC2CC2)N3C(=O)c2ccccc2)cc1OC (stereo not given) | -12%
O=C(c1ccccc1F)N1CCC2(CC1)N=C(c1ccc(Cl)cc1)NO2 | i
COc1cccc(S(=O)(=O)N2CCC(CC(=O)NCc3ccccc3)C2)c1 (stereo not given) | i
O=C1CC2(CCN(Cc3ccc(F)cc3)CC2)Oc2ccccc2N1 | i
NC(=O)[C@@H](Cc1ccccc1)NC(=O)[C@@]1(O)C[C@@H](O)[C@H](O)[C@@H](NC(=O)c2ccco2)C1 | 15%[44.1 µM]
COc1ccccc1N1CCN(C(=O)c2cc3c(-c4ccccc4F)nn(C)c3s2)CC1 | 11µM*
CC(=O)NC[C@H]1CCN(C(=O)NCc2ccc(F)cc2)C[C@H]1N(C)C | 26%
Cc1cccc2[nH]c(CN(C)C(=O)c3ccc(CCC(C)(C)O)cc3)nc12 | -21%
CC1CCN(CCCNC(=O)CN2C(=O)CSc3ccc(S(=O)(=O)N4CCOCC4)cc32)CC1 | 6%
COc1cc(C(=O)NCCSc2c(C)[nH]c3ccccc23)cc(OC)c1OC | -21%
O=C(Cc1c[nH]c2ccccc12)N1CC2CC(C1)[C@H]1CCCC(=O)N1C2 (stereo not given in full) | -10%
O=C(C1CCCC1)N1CC2(CCN(Cc3cccnc3)C2)Cc2ccccc21 (stereo not given) | 6.3µM*
NCCN1C(=O)CO[C@H](c2ccc(NS(=O)(=O)c3ccccc3)cc2)[C@H]1CO | 15%[44.1 µM]
CNC(=O)[C@@H]1CN(C(=O)Cn2c(=O)oc3ccccc32)C[C@H]1COC | -3%
O=C1[C@@H]2C[C@@H](CN2C(=O)C2CC2)Oc2ccccc2N1Cc1ccc(OC(F)(F)F)cc1 | i
O=C(NC1CCN(Cc2ccccc2)CC1)C1CCCN(c2cnn(Cc3ccccc3)c(=O)c2)C1 (stereo not given) | -27%
CC1CCC2(CC1)NC(=O)N(CC(=O)NC1CCCCC1)C2=O (stereo not given) | 1%
SMILES | Pf Dd2 inh
C[C@@]1(O)CCN(C(=O)c2cc(C(F)(F)F)ccc2Cl)C[C@@H]1O | -1%
Cn1nc(-c2ccccc2F)c2cc(C(=O)Nc3cc(F)ccc3F)sc21 | 25%
N#Cc1cccc(NC(=O)c2ccc3c(c2)N(Cc2cccc(Cl)c2)C(=O)c2ccccc2S3(=O)=O)c1 | 2.2µM*
Cc1nc(C)c(CC(=O)NC2CC(c3cc(=O)[nH]cn3)C2)s1 (stereo not given) | -4%
Cc1nn(C)c(C)c1S(=O)(=O)N1C[C@@H](NS(C)(=O)=O)[C@H](C(C)C)C1 | 16%
CCOc1ccc(CC(=O)NCCc2csc(-c3ccc(C)cc3)n2)cc1 | 10µM*
CC(C)Cc1cnc(C2CCCN(C(=O)OC(C)(C)C)C2)[nH]1 (stereo not given) | 7.1µM*
Cn1ncc(N2CCC(NC(=O)CC(C)(C)C)CC2)cc1=O | 39%
COCCn1ncc(N2CCC(C(=O)N3CCN(C(C)C)CC3)C2)cc1=O (stereo not given) | 38%
Cc1cccc(C(C(=O)N2CCN(CC(=O)NC(C)C)CC2)N(C)C)c1 (stereo not given) | -23%
COc1cc(NC(=O)Cn2c(N3CCN(c4ccccc4)CC3)nc(C)cc2=O)cc(OC)c1 | 6.3µM*
CC1(C(=O)NCCCN2CCc3ccccc3C2)CCCCC(=O)N1 (stereo not given) | -13%
COc1ccc(N2C(=O)C3(CCCCC3)C2C(=O)O)cc1 (stereo not given) | 7%
O=C(Cc1cccc(Cl)c1)N1CCn2c(nnc2-c2ccccc2)C1 | -1%
CC(C)C1=NOC2(CCCN(Cc3ccc(C(F)(F)F)cc3)C2)C1 (stereo not given) | 7%
